From PubChem BioAssay (NCI)
About 83,000 compounds went through this panel and 20% of them were active in at least one assay; those are over-represented in the sample as a whole.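 Treatment: one concentration, 48 hours, 96-well format. Scoring: percent growth, with anything below 10 considered active.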 Unmarked numbers belong to inactive results. The source made the active and inactive calls.

System: MDA-MB-468 breast
Assay: NCI-60 one-dose screen, 48 h (100 = growth as untreated, 0 = no growth, -100 = all killed)
Details: 10 µM unless noted

Q: How did the growth turn out when O=C(CCCCCCc1nc2ccc(Br)cc2[nH]1)NO was run?
A: The growth was -1.04% (active).

Q: How did the growth turn out when C[N+](C)(C)CCCCCCCCCC[N+](C)(C)C was run?
A: Its growth is 79.6%.

Q: With O=c1ccccc(-c2ccc(Br)cc2)c1O as the molecule, how does the growth read?
A: Its growth is 12.3%.

Q: COc1cc(NC(=O)c2cc(O)c(C/C=C(\C)CCC=C(C)C)c(O)c2)cc2c1O[C@]1(C)CC[C@@H](O)C(C)(C)[C@H]1C2 was tested. Which growth did it give?
A: Its growth is 21.9%.

Q: How did the growth turn out when c1cc2c(cc1-c1cnc3nonc3n1)OCO2 was run?
A: Its growth is 84.6%.

Q: Which growth does the source give for Cc1cc(N2CCN(c3ccnc4cc(Cl)ccc34)CC2)nc(N2CCOCC2)n1 here?
A: Its growth is 68.7%.

Q: For Cc1ccc(-c2nc([P+](c3ccccc3)(c3ccccc3)c3ccccc3)c(Nc3ccccc3)o2)cc1, which growth is on record?
A: The growth was -41.8% (active).

Q: For COc1ccc(/C=C2\SC(=Nc3cc(C)on3)NC2=O)cc1, which growth is on record?
A: The growth was 95.6%.

Q: For CCOC(=O)c1c2c(n3ccc(C)cc13)C(=O)c1ccccc1C2=O, which growth is on record?
A: Its growth is 102%.

Q: With CCCCCCCCCCCCNC(=O)[C@H]1CSC(c2ccsc2)N1 (stereo not given in full) as the molecule, how does the growth read?
A: The growth was -74.1% (active).
